PubChem BioAssay (NCI)
The panel holds about 83,000 compounds, 20% with a hit somewhere; the sample as a whole holds those more often.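 Interpretation: 100, growth as untreated; towards 0, rising growth inhibition; 0, no net growth; 0 to -100, cell death. Compounds scoring below 10 were considered active.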 The source made the active and inactive calls.

system: SR leukemia; assay: NCI-60 one-dose screen, 48 h (100 = growth as untreated, 0 = no growth, -100 = all killed); settings: 10 µM unless noted
Experimental: Growth inhibition of the SR human tumor cell line is measured as a screen for anti-cancer activity. Cells are grown in 96 well plates and exposed to the test compound for 48 hours. Compounds are tested at a single concentration, which is 10^-5 M for most compounds. The reported endpoint is percent growth (GI% or GIPRCNT), where numbers from 0 - 100% represent growth inhibition, and numbers from -100% - 0 represent cell death. For example, a value of 40 represents 60% growth inhibition. A value of 0 means no net growth occurred over the course of the experiment. A value of -40 indicates 40% of cells at the beginning of the experiment died by the end of the experiment. A value of -100 means all cells are dead at the end of the experiment.
NCI-60 Human Tumor Cell Lines Screen was performed using the standard one-dose NCI protocol, which is described in more detail at https://dtp.cancer.gov/discovery_development/nci-60/default.htm.
Compounds with GIPRCNT values below 10 were considered active. Activity score was based on GIPRCNT using the following formula: […]
Score is 0 for GIPRCNT values of 100 or above, 50 for GIPRCNT values of 0, and 100 for GIPRCNT values of -100.

SMILES	growth
O=C(O)c1ccc(NC(=O)c2cccc(Nc3ccnc(C(F)(F)F)c3)c2)cc1	86.1% (inactive)
CN(C)c1ccc2[nH]c3c(C(N)=O)cc(=O)c(=O)c=3oc2c1	31% (inactive)
COc1cc(OC)c2sc(-c3ccc(-n4cncc4-c4ccc(N)cc4)cc3)nc2c1	68.3% (inactive)
C=CCCCCCCCCC(=O)[O][Sn]([CH2]CCC)([CH2]CCC)[CH2]CCC	8.68% (active)
Clc1ccc(-n2cnc3c(Cl)ncnc32)cc1Cl	19.5% (inactive)
Cc1cccc(Cl)c1NC(=O)c1ccc2nc(NC(=O)NC3CC(C)(C)NC(C)(C)C3)sc2c1	95.6% (inactive)
CSc1ncc2ncn(C3OC(CO)C(O)C3O)c2n1 (stereo not given)	111% (inactive)
COC1=CC(c2ccc[nH]2)=N/C1=C\c1[nH]c(C)c(C(=O)CCC(=O)Oc2ccc3c(c2)CCC2C3CC[C@]3(C)C(=O)CC[C@@H]23)c1C (stereo not given in full)	10.1% (inactive)
O=C(c1ccccc1)c1ccccc1Cl	94.5% (inactive)
CC(=O)NC1(C(=O)O)CCCC1	108% (inactive)
Cc1ccc(C(=O)Nc2ccc(Cl)cc2C(=O)NCc2ccccc2)cc1	37.1% (inactive)
CC(CCC(=O)O)(NC(=O)c1ccc([N+](=O)[O-])cc1)C(=O)O (stereo not given)	95.7% (inactive)
COc1ccc(C2=NN(C(=O)c3cc(OC)c(OC)c(OC)c3)C(c3ccc(C#N)cc3)C2)cc1OC (stereo not given)	28.4% (inactive)
O=C1/C(=C/c2ccc([N+](=O)[O-])s2)Oc2ccc(Br)cc21	7.74% (active)
CC(C)C/C(=N\NC(=O)c1ccncc1)c1cc(Cl)ccc1O	6.34% (active)
COc1ncc(-c2ccc3nccc(C#CCN4CCN(S(C)(=O)=O)CC4)c3c2)cc1NS(=O)(=O)c1ccc(F)cc1F	1.58% (active)
NC(=O)NN=C(C1CC1)C1CC1	85.6% (inactive)
COc1ccc(OC)c(/C=C/c2nc(=S)n(-c3ccc(Cl)cc3)[nH]2)c1	38.3% (inactive)
CCN(CC)CCCNCCCNc1cc(OC)cc2cccnc12	79.5% (inactive)
CCC1=C(c2ccc(OC)cc2)C(C)(C)Oc2c1ccc(O)c2CN1CCCC1	-4.25% (active)

SMILES	growth
C[C@]12CC[C@@H]3c4ccc(O)c([N+](=O)[O-])c4CC[C@H]3[C@@H]1CC[C@@H]2NS(=O)(=O)c1ccc(C(F)(F)F)cc1	-8.8% (active)
COc1cc(NC(=O)c2cc3ccccc3cc2O)c(OC)cc1Cl	1.88% (active)
O=C(/C=C/c1cc2ccccc2[nH]c1=O)c1ccc(O)cc1	-0.193% (active)
COc1cc(/C=C/C(=O)c2c(-c3ccc(Cl)cc3)nc3sc(C)nn23)cc(OC)c1OC	26.1% (inactive)
CCCCCCCC1(C)NC(=O)NC1=O (stereo not given)	96.9% (inactive)
Clc1ccc2nc(Cl)c3ccccc3c2c1	1.29% (active)
CCC1=C(c2ccc(OC)cc2)C(C)(C)Oc2cc(O)c(CN3CCCC3)cc21	9.49% (active)
O=[N+]([O-])c1ccc(N/N=C\c2ccccc2[N+](=O)[O-])nc1	92.4% (inactive)
CN1CCN(Cc2ccc(NC(=O)c3[nH]ncc3Nc3ccnc4ccnn34)cc2)CC1	16% (inactive)
c1csc([C@@H]2C[C@@H]3Cc4ccc5ccccc5c4N2O3)c1	95.1% (inactive)
c1ccc(-c2nnc(Nc3nnc(-c4ccccc4)s3)s2)cc1	97.4% (inactive)
O=C(Nc1ccc(Cl)cc1Cl)Nc1ccc(-c2cccnc2)cc1N1CCC(CO)CC1	6.57% (active)
CCCCCCC(C)(O)c1ccccc1 (stereo not given)	97.6% (inactive)
Cc1cc(NC(=O)c2ccc(N)cc2)ccc1N=Nc1ccc2c(O)c(N=Nc3ccc(Cl)c(S(=O)(=O)O)c3)c(S(=O)(=O)O)cc2c1	66.5% (inactive)
O=C(CCc1nnc(SCc2ccccc2)s1)c1nc2ccccc2[nH]1	74.4% (inactive)
Cc1ccc2c(c1)C(=O)/C(=C/c1ncc([N+](=O)[O-])n1C)O2	11% (inactive)
O=C(C(Br)Br)C(Br)C(Br)c1ccccc1 (stereo not given)	19.3% (inactive)
Nc1ccccc1-c1ccc([N+](=O)[O-])cc1	34.8% (inactive)
Nc1nc(N)c([N+](=O)[O-])c(=O)[nH]1	106% (inactive)
CC1=C(C(=O)Nc2ccccc2)C(c2ccc3c(c2)OCCO3)NC(=O)N1 (stereo not given)	92.9% (inactive)
